Measured values taken from PubChem BioAssay AID504397 (Broad Institute, 2011).
Results with a measured potency or affinity are listed apart. Activity calls are given as the source filed them. No rule for the calls is given here.

experiment: toxicity toward cultured mammalian cells – cell-based, plate reader, cherry-pick samples, cytotoxicity control, dose response (AID 504397); details: plate reader viability; series mostly up to 35 µM; activity change, negative = toxicity: at the top concentration

Compound	activity change, negative = toxicity
CCn1cc(/C=C(\NC(=O)c2ccccc2)C(=O)N2CCOCC2)c2ccccc21	-5.48% (inactive)
CCOc1ccc(N(Cc2ccc(OC)cc2)C(=O)c2ccco2)cc1	-1.84% (inactive)
Cc1ccc(C(=O)c2c3ccc(C(F)(F)F)cc3nn2CCC(N)=O)cc1	1.73% (inactive)
CC(C)c1c(C(=O)N/N=C/c2c[nH]c3ccccc23)nnn1-c1nonc1N	-5.13% (inactive)
O=C(Nc1ccc2c(c1)CCC2)c1ccccc1Br	-7.83% (inactive)
CC(/C=N\NC(=O)CN1CCN(S(=O)(=O)c2ccc(C)cc2)CC1)=C\c1ccccc1	-8.35% (inactive)
Cc1ccc(N=Cc2c(O)n(C)c(=O)n(C)c2=O)nc1	-5.66% (inactive)
CN(C)CCCN(C(=O)c1cc(-c2cccs2)nc2ccccc12)c1nc2ccc(F)cc2s1	-4.11% (inactive)
COc1cccc(-c2c(C(=O)N/N=C/c3sccc3C)nnn2-c2nonc2N)c1	0.939% (inactive)
NC(=NCCCCCCN=C(N)/N=C(\N)Nc1ccc(Cl)cc1)/N=C(\N)Nc1ccc(Cl)cc1	-4.22% (inactive)
CCOc1ccc(-n2c(SCc3ccc([N+](=O)[O-])cc3)nnc2-c2ccc(OC)cc2)cc1	-5.42% (inactive)
CCCCNC(=S)N=Nc1c(O)n(Cc2ccccc2)c2ccccc12	-12% (inactive)
O=C(COC(=O)c1ccccc1Cc1ccccc1)NC1CCS(=O)(=O)C1 (stereo not given)	-7.75% (inactive)
Cc1ccc(NC(=O)CCc2ccc(S(=O)(=O)NC3CCCCC3)cc2)cc1	-8.11% (inactive)
CCn1cc(/C=C(\NC(=O)c2ccccc2Cl)C(=O)N2CCOCC2)c2ccccc21	-5.63% (inactive)
